The nature of assay [1]: Cellular Toxicity (caspase-3) SK-N-SH (AID 661).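 Also: 0% = DMSO basal and 100% = 10 µM staurosporine.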 In a few lines:
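Caspase 3/7 activation is measured as a luminescence increase from aminoluciferin released by substrate cleavage in SK-N-SH cells after 16 hr compound treatment; values are AC50 from concentration-response curves.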

Assay [2] is described as follows: Cellular Toxicity (caspase-3) H-4-II-E (AID 663).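 Also: cells exposed to compound for 16 hr before readout.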 The note with it: H-4-II-E rat hepatoma, scaled: DMSO 0%, 100 µM tamoxifen 100%; at 92.2 µM (top of the series). In a few lines:
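Luminescence from caspase-cleaved aminoluciferin substrate, read 20 min after reagent addition, reports caspase 3/7 activation in rat H-4-II-E cells after 16 hr compound exposure. Normalized to DMSO (basal) and 100 uM tamoxifen (100%); AC50 from Hill fits.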

The nature of assay [3]: MultiTox-Fluor Cytotoxicity Assay - LYMP1-002 - Dead Cells (AID 960). Also: nearly all actives have a fitted effect of over 60% in size. Also: potency is read from the fitted curve at half-maximal effect. In a few lines:
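Acute cytotoxicity in a human lymphoblastoid line is scored as rising dead-cell protease signal after 16 hr exposure at 37 C, measured fluorometrically (485/520).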

Assay [4] is described as follows: Cell Viability - LYMP2-004 (AID 966). Also: nearly all actives have a fitted effect of over 65% in size. Also: potency is read from the fitted curve at half-maximal effect. The essentials:
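Acute toxicity is scored as a concentration-dependent drop in intracellular ATP, quantified by luciferase luminescence, in human lymphoblastoid cells exposed to compound for 24 hr. AC50 derives from Hill-equation modelling.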

Assay [5] can be described thus: Cell Viability - LYMP2-022 (AID 987). Also: nearly all actives have a fitted effect of over 55% in size. Also: potency is read from the fitted curve at half-maximal effect. The essentials:
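Acute toxicity in a human lymphoblastoid line is scored as decreased intracellular ATP after 24 hr compound treatment at 37 C. ATP is measured by CellTiter-Glo luminescence; curves are fitted with the Hill equation to give AC50.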

A short description of assay [6]: Cell Viability - LYMP2-024 (AID 988).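 Also: cells exposed to compound for 24 hr at 37 °C; nearly all actives have a fitted effect of over 60% in size.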 Also: potency is read from the fitted curve at half-maximal effect. In a few lines:
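Acute toxicity is measured as concentration-dependent loss of intracellular ATP in a human lymphoblastoid line treated 24 hours at 37 C. Luciferase luminescence quantifies ATP; AC50 values come from standard Hill-equation modelling.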

Assay [7] is described as follows: Cell Viability - LYMP2-026 (AID 989).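 Also: cells exposed to compound for 24 h at 37 °C; nearly all actives have a fitted effect of over 50% in size.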 Also: potency is read from the fitted curve at half-maximal effect. In a few lines:
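Concentration-dependent loss of intracellular ATP in human lymphoblastoid cells after 24 hr at 37 C, quantified by luciferase luminescence. AC50 derived from standard Hill equation.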

Assay [8] has as its target Peroxisome proliferator-activated receptor delta (Homo sapiens) (UniProt Q03181). Kind of assay: qHTS assay for small molecule agonists of peroxisome proliferator-activated receptor delta signaling (AID 588534; calls by dose curve;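 also: 0% = DMSO basal wells and 100% = positive control agonist at 10 µM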). In a few lines: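 Reporter cells were plated and held 5 hrs at 37 C before compounds were added. After 18 hrs at 37 C, CCF4 dye was loaded for 2 hrs at RT and fluorescence measured.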
A general note: qHTS replaces the single test concentration by a dilution series.

A short description of assay [9]: qHTS assay for small molecule activators of the p53 signaling pathway (AID 651743; active = well fitted activation curve with a large enough effect in the signal ratio, not every such curve was filed as active; inconclusive = small, poorly fitted or top-dose-only effect, or a change in a side signal; the % refers to the signal ratio; also: % of control where 0% means no effect). The note with it: HCT-116 p53RE-bla, beta-lactamase FRET ratio, 16 h; activation: active compounds read high. In a few lines:
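p53RE-bla HCT-116 cells with a stably integrated beta-lactamase reporter under p53 response elements were plated, rested 5 hours at 37 C/5% CO2, then exposed to compounds in DMSO for 16 hours at 37 C. LiveBLAzer B/G FRET substrate was read after 2 hours at room temperature.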

A short description of assay [10]: qHTS assay for small molecule disruptors of the mitochondrial membrane potential - 1 hr assay (AID 651754; calls by dose curve; also: nearly all actives have a fitted effect of over 35% in size; also: potency is read from the fitted curve at half-maximal effect). In a few lines:
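Steps: seed HepG2 cells and let attach overnight; pin-transfer compound or vehicle; incubate 1 hr at 37C; add Mito-MPS dye for 30 min; read two-channel fluorescence for monomer and aggregate forms.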

The target in assay [11] is Nuclear receptor ROR-gamma (Homo sapiens) (UniProt P51449). Kind of assay: qHTS assay for small molecule antagonists of the retinoid-related orphan receptor gamma (ROR-gamma) signaling pathway (AID 651802). Also: nearly all actives have a fitted effect of over 60% in size. Also: potency is read from the fitted curve at half-maximal effect. The essentials:
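Antagonism is scored as a fall in luminescence from a RORE-luciferase reporter in CHO cells expressing ROR under a TET-inducible promoter, measured 16hr after doxycycline induction in the presence of compound.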

Assay [12] can be described thus: qHTS assay for cell viability of HEK293 cells (AID 743288). Also: nearly all actives have a fitted effect of over 50% in size. Also: potency is read from the fitted curve at half-maximal effect. As to max response: % is scaled to controls: 0 for no effect and ±100 for the full control effect. The note with it: ATP luminescence (CellTiter-Glo), 18 h; max response: active compounds read low. The essentials:
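Luminescent ATP quantitation served as the viability read-out. Cells (parental HEK293, 2,000/well) received compounds after at least 5 h at 37 C and were exposed for 18 h before a 30 min room-temperature reagent step.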

The target of assay [13] is Estrogen receptor (Homo sapiens) (UniProt P03372). Kind of assay: qHTS assay for small molecule antagonists of estrogen receptor alpha signaling (AID 588513; active = well fitted curve in the direction sought with a large enough effect in the signal ratio, with a control signal flat, not every such curve was filed as active; inconclusive = small, poorly fitted or top-dose-only effect, or effect the other way, or a change in a side signal; inactive = no such curve, though single readings can be large or run the other way; the % refers to the signal ratio; also: potency is read from the fitted curve at half-maximal effect). In a few lines: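 Antagonist-mode qHTS in ER-alpha-UAS-bla HEK 293 cells: compound titration, 0.5nM estradiol for 18 h, CCF4 fluorescence, Hill-derived IC50.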
Chain of Estrogen receptor (Homo sapiens) (P03372 whole entry, looked up): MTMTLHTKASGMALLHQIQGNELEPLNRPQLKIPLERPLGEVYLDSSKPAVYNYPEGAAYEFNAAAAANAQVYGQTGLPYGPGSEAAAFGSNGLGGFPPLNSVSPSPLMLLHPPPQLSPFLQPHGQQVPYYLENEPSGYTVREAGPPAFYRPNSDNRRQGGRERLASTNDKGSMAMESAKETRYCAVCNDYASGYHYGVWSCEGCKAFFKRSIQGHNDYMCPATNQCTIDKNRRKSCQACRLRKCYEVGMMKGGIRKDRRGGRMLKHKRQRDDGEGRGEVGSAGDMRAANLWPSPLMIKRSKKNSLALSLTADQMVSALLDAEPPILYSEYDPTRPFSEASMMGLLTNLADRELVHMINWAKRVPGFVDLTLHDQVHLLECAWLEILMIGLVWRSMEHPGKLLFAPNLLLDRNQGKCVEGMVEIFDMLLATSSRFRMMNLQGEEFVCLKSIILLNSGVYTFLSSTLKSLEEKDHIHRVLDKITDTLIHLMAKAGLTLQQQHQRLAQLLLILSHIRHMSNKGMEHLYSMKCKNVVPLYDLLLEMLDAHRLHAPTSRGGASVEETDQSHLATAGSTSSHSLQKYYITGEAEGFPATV
Assay [14] can be described thus: S16 Schwann cell viability assay (CellTiter-Glo assay) (AID 624031).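 Also: cellular ATP luminescence as a viability measure; plate controls were DMSO-treated cells for no effect and cell-free wells for full effect; nearly all actives have a fitted effect of over 70% in size.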 In a few lines:
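CellTiter-Glo ATP luminescence counter-screen in untransfected S16 rat Schwann cells, 24h compound exposure at 37 degree Celsius after overnight seeding (500-750 cells/well); response scaled between cell-free wells and DMSO (0% activity), curves classed by r2 and magnitude.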

For another assay, the system named is CP266. Kind of assay: qHTS profiling for inhibitors of Plasmodium falciparum proliferation (AID 504749). Also: nearly all actives have a fitted effect of over 60% in size. Also: potency is read from the fitted curve at half-maximal effect. The note with it: P. falciparum in erythrocytes, SYBR Green DNA, 72 h; series mostly up to 28.7 µM. In a few lines: (§1)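 P. falciparum-infected erythrocytes (0.3% parasitemia, 2.5% hematocrit final) were exposed to compounds for 72 h at 37 C in 5% CO2, then lysed with SYBR Green buffer overnight at room temperature; parasite DNA fluorescence was normalized to artemisinin and DMSO controls.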

In another assay the test system is DIV17. Described as above. The note with it: P. falciparum in erythrocytes, SYBR Green DNA, 72 h; series mostly up to 28.7 µM. The essentials:
as §1

The next assay deals with PC15. The assay is described as above. The note with it: P. falciparum in erythrocytes, SYBR Green DNA, 72 h; series mostly up to 28.7 µM. The essentials: as §1
For a further assay, the system named is PC26. The assay is described as above. The note with it: P. falciparum in erythrocytes, SYBR Green DNA, 72 h; series mostly up to 28.7 µM. The essentials: as §1
The subject of a further assay is CP297. The description is as above. The note with it: P. falciparum in erythrocytes, SYBR Green DNA, 72 h; series mostly up to 28.7 µM. The essentials:
as §1

In another assay the test system is W2. The assay is described as above. The note with it: P. falciparum in erythrocytes, SYBR Green DNA, 72 h; series mostly up to 28.7 µM. The essentials: as §1

The structures appear in SMILES notation. Values without a mark were called inactive. Some structures have more than one record in an assay (separate samples or runs), and their calls can disagree. The source made the active and inactive calls. Unless noted, calls follow the shape of the dose curve; as a rule, active = well fitted curve in the direction sought with a large enough effect; inconclusive = small, poorly fitted or top-dose-only effect, or another doubt; inactive = no such curve, though single readings can be large; an effect the other way counts as inactive or inconclusive.

Chain of Nuclear receptor ROR-gamma (Homo sapiens) (P51449 whole entry, looked up): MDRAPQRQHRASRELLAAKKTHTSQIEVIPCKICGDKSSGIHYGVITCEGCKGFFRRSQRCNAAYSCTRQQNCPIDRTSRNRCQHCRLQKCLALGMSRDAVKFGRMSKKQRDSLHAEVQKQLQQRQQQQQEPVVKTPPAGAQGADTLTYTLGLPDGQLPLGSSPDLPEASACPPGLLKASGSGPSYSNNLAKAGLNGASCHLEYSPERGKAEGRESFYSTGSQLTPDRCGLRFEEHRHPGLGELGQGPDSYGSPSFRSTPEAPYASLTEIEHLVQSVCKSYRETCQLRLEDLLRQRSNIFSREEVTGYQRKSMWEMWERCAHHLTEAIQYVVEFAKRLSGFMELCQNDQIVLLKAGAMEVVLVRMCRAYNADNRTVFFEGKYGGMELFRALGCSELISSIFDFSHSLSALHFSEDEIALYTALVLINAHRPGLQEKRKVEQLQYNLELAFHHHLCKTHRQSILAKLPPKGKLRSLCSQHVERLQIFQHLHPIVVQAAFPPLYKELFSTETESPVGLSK
Chain of Peroxisome proliferator-activated receptor delta (Homo sapiens) (Q03181 whole entry, looked up): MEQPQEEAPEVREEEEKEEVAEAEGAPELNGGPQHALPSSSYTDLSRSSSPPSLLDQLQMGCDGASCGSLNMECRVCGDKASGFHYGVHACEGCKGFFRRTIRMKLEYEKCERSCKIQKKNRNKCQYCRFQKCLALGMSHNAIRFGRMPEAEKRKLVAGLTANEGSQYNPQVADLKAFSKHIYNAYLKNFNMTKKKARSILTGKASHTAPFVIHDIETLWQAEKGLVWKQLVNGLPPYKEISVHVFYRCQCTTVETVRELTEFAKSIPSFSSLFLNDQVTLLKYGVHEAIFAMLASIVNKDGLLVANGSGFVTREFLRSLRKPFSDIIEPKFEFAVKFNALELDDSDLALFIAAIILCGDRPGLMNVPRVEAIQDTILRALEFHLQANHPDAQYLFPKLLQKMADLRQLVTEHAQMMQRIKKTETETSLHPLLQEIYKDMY

On to `O=C(CCl)c1ccccc1`, for which the outcome in assay [1] and in assay [8] was inactive. For the same compound, the caspase-3 activation in assay [2] is -5.13%. The Potency in assay [3] was 25.1 µM (active); in assay [4], 10 µM (active); in [5], 6.31 µM (active); in assay [6], 7.94 µM (active); in [7], 12.6 µM (active); in assay [11], 16.8 µM (active). In addition, the Potency in assay [12] was 35.5 µM (active). Moreover, in [9], the activation was 2.08%. Further, in assay [10], the Potency result was “inactive”. The max response in [12] was -16%.

Consider `CN(C)c1ccc(N=O)cc1`, for which, in [1], the outcome was inactive. Further, the caspase-3 activation in assay [2] is -1.57%. The Potency in [3] was 3.16 µM (active); in [4] it was 0.794 µM (active); in assay [5], 0.631 µM (active); in [6] it was 0.501 µM (active); in [7], 2.51 µM (active); in assay [13], 22.4 µM [inconclusive] (active). Moreover, the Potency in [11] is 7.5 µM (active). Further, in assay [9], the activation is -1.31%.

`CC(=O)[O-].CC(=O)[O-].O.O.[Cd+2]`: in [1], the compound was classed as inactive. In assay [2], the caspase-3 activation is 0.407%. Moreover, the Potency result in assay [3] and in [10] was “inactive” each time.

In the case of `O=C(O)C1C(C(=O)O)C2(Cl)C(Cl)=C(Cl)C1(Cl)C2(Cl)Cl` (configuration not stated), the outcome in assay [1] and in assay [8] was inactive. The caspase-3 activation in assay [2] was -0.161%. For the same compound, the Potency result in assay [3], in assay [4], in assay [5], in assay [6], in assay [7] and in assay [13] was “inactive” in each case. In addition, the Potency result in assay [10] and in assay [11] was “inactive” each time. The activation in [9] was -3.18%. Also, in [12], the max response was 0.0125%.

Consider `Nc1ccccc1C(=O)OCCc1ccccc1`, for which the compound was called inactive in assay [1]. For the same compound, the caspase-3 activation in [2] is -2.95%. For the same compound, the Potency entry in assay [3], in assay [4], in assay [5], in assay [6], in assay [7] and in assay [11] was “inactive” throughout. Also, in assay [9], the activation is -0.792%.

Turning to `O=[N+]([O-])C(Br)Br`, the outcome in assay [1] and in [8] was inactive. In addition, the Potency result in assay [3] and in assay [10] was “inactive” throughout. Further, the Potency in assay [4] was 25.1 µM (active); in assay [5] it was 12.6 µM (active); in [6] it was 7.94 µM (active); in [7], 20 µM (active); in [11], 18.8 µM (active). In [9], the activation is 12.3%.

`Clc1ccc(C(c2ccc(Cl)cc2)C(Cl)Cl)cc1`: the compound was classed as inactive in assay [1] and in assay [8]. In assay [2], the caspase-3 activation is 87.3% (active). Moreover, the Potency in [3] is 15.8 µM (active); in assay [13], 39.8 µM [inconclusive] (active); in [10], 59.6 µM (active); in assay [11] it was 37.6 µM (active). The Potency entry in assay [4], in assay [5], in assay [6] and in assay [7] was “inactive” in each case. The activation in assay [9] is 6.6%.

For `CC(C)CC(C)Nc1ccc(Nc2ccccc2)cc1` (configuration not stated), the outcome in [1] and in assay [8] was inactive. Moreover, the Potency in assay [4] was 25.1 µM (active); in [5], 31.6 µM (active); in assay [6] it was 25.1 µM (active); in assay [13], 25.1 µM [inconclusive] (active); in assay [11] it was 37.6 µM (active). In assay [12], the max response was -21.7%.

As for `Cc1ccc2ccccc2c1C`, in assay [12], the max response was 5.03%.

With `CC1(C)[C@@H](C=C(Cl)Cl)[C@@H]1C(=O)OCc1c(F)c(F)cc(F)c1F`, the Potency result (in assay [14]; in the assay on CP266; in the assay with DIV17; in the assay on PC15; in the assay on PC26) was “inactive” throughout.

As for `CCCCCC(O)C1C(=O)OC(C)C(O)\C=C/C=C\C=C/C=C\C=C(\C)C(O)C(O)C(O)CC(O)CC(O)CC(O)CC(O)CC1O` (configuration not stated), the Potency entry (in assay [14]; in the assay on CP266; with CP297; with DIV17; in the assay on PC15; in the assay with PC26) was “inactive” in each case. In addition, the Potency entry in the assay on W2 was “inactive”.

As for `C[C@@H]1CC[C@H]2[C@@H](C)C(=O)O[C@@H]3OC4(C)CC[C@@H]1C32OO4` (some centres not stated), the Potency is 0.019 µM (active) with CP266; 0.0151 µM (active) with CP297; 0.0095 µM (active) in the assay on DIV17; 0.01 µM (active) in the assay on PC15; 0.0076 µM (active) with PC26; 0.003 µM (active) with W2.

As for `Cc1ccc2c(c1)[C@@H]1CN(C)CC[C@H]1N2`, the Potency entry (in assay [14]; in the assay with CP297; in the assay on DIV17; in the assay on PC15; in the assay on PC26) was “inactive” throughout.

On to `CC1(C)S[C@@H]2[C@H](N)C(=O)N2C1C(=O)O` (some centres not stated), for which the Potency result (in [14]; in the assay with CP266; in the assay with CP297; with DIV17; in the assay on PC15; in the assay with PC26) was “inactive” throughout. Also, the Potency result with W2 is “inactive”.

Take `COc1ccc2c3c1O[C@H]1[C@@H](O)C=C[C@H]4C(C2)NCCC341` (some centres not stated): the Potency entry (in assay [14]; in the assay with CP266; with CP297; with DIV17; with PC15; in the assay on PC26) was “inactive” in each case. In addition, in the assay on W2, the Potency result was “inactive”.

`OCC(O)[C@H]1O[C@@H]2O[C@H](C(Cl)(Cl)Cl)O[C@@H]2[C@H]1O` (some centres not stated): the Potency entry (in assay [14]; in the assay with CP266; in the assay with CP297; in the assay on DIV17; with PC15; in the assay on PC26) was “inactive” in each case. The Potency entry with W2 is “inactive”.

As for `C[C@]12C=CC(=O)C=C1CC[C@@H]1C2CC[C@]2(C)OC(=O)CCC12` (some centres not stated), the Potency result (in assay [14]; in the assay with CP266; in the assay on CP297; in the assay with DIV17; in the assay on PC15; with PC26) was “inactive” each time. Besides, in the assay on W2, the Potency result was “inactive”.

Regarding `CCCCCc1cc(O)c2c(c1)OC(C)(C)C1CC=C(C)CC21` (configuration not stated), the Potency is 12 µM (active) in the assay with CP266; 1.51 µM (active) in the assay on DIV17; 5.01 µM (active) in the assay with PC15; 1.9 µM (active) in the assay on PC26; 1.51 µM (active) in the assay with W2.

Consider `[S]=[Sb][S][Sb]=[S]`, for which the Potency entry (in assay [14]; with CP266; with CP297; in the assay on DIV17; in the assay with PC15; in the assay on W2) was “inactive” throughout.

Source of the values: PubChem BioAssay (NCATS).
